Laboratory results reported in PubChem BioAssay (NCI).
The panel holds about 79,000 compounds, 15% with a hit somewhere; the sample as a whole holds those more often. The source made the active and inactive calls. Rule as the data show it: active = growth inhibition above about 70%; inactive = the rest.

How the values were obtained:
[1] = NCI Yeast Anticancer Drug Screen. Data for the rad50 strain (AID 155);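 also: 0% = growth of vehicle-only cultures of the same strain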; details: S. cerevisiae rad50 strain growth inhibition; at 50.0 µM; hits give high values
Summary of the method: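 DNA repair mutant yeast, compound exposure, growth read-out; inhibition is taken relative to vehicle.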

[2] = NCI Yeast Anticancer Drug Screen. Data for the mec2-1 strain (AID 157); details: S. cerevisiae mec2-1 strain, at 50.0 µM, hits give high values
Summary of the method: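 mec2-1 yeast strain, carrying an alteration in DNA damage repair or cell cycle control, was exposed to compounds; growth inhibition was measured relative to vehicle-treated controls.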

[3] = NCI Yeast Anticancer Drug Screen. Data for the sgs1 mgt1 strain (AID 161);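 also: 0% = growth of cultures given vehicle only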; details: S. cerevisiae sgs1 mgt1 strain, at 50.0 µM, hits give high values
Summary of the method: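 Growth of a repair-deficient yeast mutant was monitored after compound treatment and expressed as inhibition relative to vehicle-treated cultures.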

[4] = NCI Yeast Anticancer Drug Screen. Data for the cln2 rad14 strain (AID 165);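 also: 0% = growth equal to vehicle treated cultures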; details: S. cerevisiae cln2 rad14 strain, at 50.0 µM, hits give high values
Summary of the method: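 Yeast carrying cln2 and rad14 alterations (cell cycle control and DNA damage repair) were exposed to compounds. Growth inhibition was measured against vehicle-treated controls.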

[5] = NCI Yeast Anticancer Drug Screen. Data for the bub3 strain (AID 167); details: S. cerevisiae bub3 mutant strain, at 50.0 µM, hits give high values
Summary of the method: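 In this screen, a yeast mutant lacking normal mitotic checkpoint function is challenged with compound. Relative growth versus vehicle gives the inhibition value.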

[6] = NCI Yeast Anticancer Drug Screen. Data for the mlh1 rad18 strain (AID 175); details: S. cerevisiae mlh1 rad18 strain growth inhibition; at 50.0 µM; hits give high values
Summary of the method: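 Growth inhibition of the yeast strain was measured after compound exposure and expressed relative to vehicle-treated controls. The strain carries defined defects in DNA damage repair.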

Measured: growth inhibition

O=c1[nH][nH]c(=O)c2c1nc(SCc1ccc(Br)cc1)n2Cc1ccccc1
inactive: [1] 16.9% | [2] 0.3% | [3] -7.95% | [4] 1.85% | [5] -2.35% | [6] 3.8%

Nc1nc(N)c2nc3c(nc2n1)C(=O)N(c1ccc(C(=O)O)cc1)C3
inactive: [1] 1.55% | [2] 34.9% | [3] 27.9% | [4] -2.8% | [5] 32.1% | [6] 23.2%

CCc1nnnn1-c1ccc(Br)cc1
inactive: [1] 8.8% | [2] 38.5% | [3] 13.7% | [4] 9.8% | [5] 40.2% | [6] 18.5%

COC(=O)C1(Cc2ccc3c(c2)CCC3)Cc2cc3c(cc2C1)CCC3
inactive: [1] -16.1% | [2] 15.7% | [3] -40.2% | [4] 15.8% | [5] -0.35% | [6] -21.6%

CCCC(=O)OC1C=C2N3C(=O)C4CC56C(=CC(OC(C)=O)C7OC75)N4C(=O)C3CC26C2OC12 (stereo not given)
active: [1] 83.3% | [2] 84.2% | [3] 89.7% | [4] 78.8% | [5] 76.3% | [6] 85.2%

C=CCC1C(=O)NN=C1C (stereo not given)
inactive: [1] 5.05% | [2] -12.1% | [3] -10.7% | [4] -22.5% | [5] -5.5% | [6] 2.45%

COc1cccc2c(=O)oc(-c3ccc(C(C)(C)C)cc3)nc12
inactive: [1] 16.4% | [2] 8.8% | [3] 18.4% | [4] 1.3% | [5] 13.4% | [6] 30.9%

Cc1ccnc(Nc2nnc(Nc3cc(C)ccn3)c3ccccc23)c1
inactive: [1] -20.8% | [2] -12.6% | [3] -5.85% | [4] -22% | [5] -3.8% | [6] -4.45%

CCCN(CCCC(NC(C)=O)C(=O)NCc1ccccc1)C(=O)NC (stereo not given)
inactive: [1] -11.1% | [2] -18.8% | [3] -28.4% | [4] 1.2% | [5] -4.65% | [6] -45.3%

CCOc1ccc(NC(=O)c2cccc(C(=O)Nc3ccc(OCC)cc3)c2)cc1
inactive: [1] -13.8% | [2] -12.3% | [3] -8.15% | [4] -20.9% | [5] -5.35% | [6] -0.7%

COC(=O)C(Cc1ccc2c(c1)CCC2)Cc1ccc2c(c1)CCC2
inactive: [1] -46.9% | [2] -16.4% | [3] -7.4% | [4] -41.6% | [5] 11.1% | [6] -22.4%

COc1ccc2nc3cc(Cl)ccc3c(Sc3ccc(NC(C)=O)cc3)c2c1
inactive: [1] 22.1% | [2] -5% | [3] -2.5% | [4] 11.3% | [5] 11.3% | [6] 9.1%

CC(=O)C1CC[C@@]2(C)C(CC[C@H]3[C@@H]4CCC[C@H]([C@H](C)O)[C@@]4(C)CC[C@@H]32)C1 (stereo not given in full)
inactive: [1] -16.9% | [2] 0.3% | [3] 2.9% | [4] 0.4% | [5] -5.5% | [6] -7.5%

CCOC(=O)c1ccc(C=O)cc1
inactive: [1] 15.5% | [2] -5.75% | [3] -4.95% | [4] 6.25% | [5] -5.8% | [6] -11.5%

CC(O)C1OC(O)C2OC(C)(C)OC12 (stereo not given)
inactive: [1] 20.1% | [2] 17.4% | [3] 16.4% | [4] -4.35% | [5] 14.6% | [6] 7.9%

O=C1NC(=O)C2(CCCC2=Nc2ccc(Br)cc2)C2C=CN(Cc3ccccc3)C=C12 (stereo not given)
inactive: [1] 0.25% | [2] -4.25% | [3] 6.3% | [4] 2.4% | [5] 3.65% | [6] 35.2%

COc1ccc(/C=C/C(=O)c2ccc3c(c2)OCO3)cc1OC
inactive: [1] -15.6% | [2] -14.8% | [3] -45.1% | [4] -6.65% | [5] -33.7% | [6] -23.5%

O=[N+]([O-])c1ccc(N=NNc2ccc(N=Nc3ccccc3)cc2)cc1
inactive: [1] 12.1% | [2] -18.8% | [3] -1% | [4] 6.7% | [5] 0.1% | [6] 4.6%

COc1cc(/C=C/C(=O)c2sc(NNC(C)=O)nc2C)ccc1O
inactive: [1] 15.6% | [2] 6.85% | [3] 19.3% | [4] 23.1% | [5] 18.8% | [6] 27.1%

O=c1oc2ccccc2[n+]([O-])c1-c1ccccc1
inactive: [1] -9.9% | [2] -10.8% | [3] -9.35% | [4] 16.9% | [5] -18.8% | [6] -17.9%

C=CCn1c(NCCN(CC)CC)nc2ccc(Cl)cc2c1=O
inactive: [1] 47% | [2] 6.5% | [3] 31.8% | [4] 0.85% | [5] 11.8% | [6] 19.4%

Cc1cccc(C(=O)O)n1.[Cu+2]
inactive: [1] -20.6% | [2] 7.6% | [3] -19.4% | [4] -69.9% | [5] -27.6% | [6] -11.6%

C[N+]1=C(/C=C/Nc2ccc(Cl)cc2)C(C)(C)c2ccccc21
inactive: [1] -2.35% | [2] 6.2% | [3] -10.4% | [4] -2.55% | [5] -1.8% | [6] 9.5%

CN(C)C1=c2c(=O)n(C)c(=O)n(C)c2=NC2C=CC=CN12 (stereo not given)
inactive: [1] 10.8% | [2] 13.6% | [3] 17.4% | [4] 4.15% | [5] 15% | [6] 22.6%

CCOC(=O)C(CCN(C)C)(CCN(C)C)c1ccccc1
inactive: [1] -6.3% | [2] -2.75% | [3] 21.6% | [4] -30.2% | [5] -13% | [6] -2.75%

CN(C)CC1C2CCC(C2)C1O (stereo not given)
inactive: [1] 2.2% | [2] -20.6% | [3] -7.7% | [4] 8% | [5] -11.7% | [6] 4.4%

Cc1ccc(NC(=O)Oc2ccc(F)cc2)cc1NC(=O)Oc1ccc(F)cc1
inactive: [1] 25.9% | [2] 13.3% | [3] 15.3% | [4] 15.2% | [5] -4.95% | [6] 33.6%

CCOC(=O)NC(=O)c1cn(CCCCCCCCCCC(=O)NCCCN2CCN(CCCNC(=O)CCCCCCCCCCn3cc(C(=O)NC(=O)OCC)c(=O)[nH]c3=O)CC2)c(=O)[nH]c1=O
inactive: [1] -19.2% | [2] 12.9% | [3] -23.8% | [4] -27.4% | [5] 2.25% | [6] -17.6%

O=C(O)c1c[nH]c2c([N+](=O)[O-])cccc2c1=O
inactive: [1] 40.4% | [2] 16.5% | [3] 30.7% | [4] 8.5% | [5] 13.6% | [6] 28.4%

CN(C)C(=O)/C=C/C(=O)O (tested in a mixture with another compound)
inactive: [1] -1.25% | [2] -10.3% | [3] 6.9% | [4] 7.65% | [5] 16.8% | [6] -20.8%

O=C(O)CCCC1=C2CCC(=O)C=C2CCC1
inactive: [1] -15.8% | [2] -24.6% | [3] -10.3% | [4] 0.2% | [5] -20.6% | [6] -10.1%

N#CN1CCC2CC(=O)CCC2C1 (stereo not given)
inactive: [1] 6.2% | [2] 2.95% | [3] -6.5% | [4] 5.75% | [5] 0.75% | [6] -10.6%

Cc1ccc(N2C3=C(CC4=C2CC(C)(C)CC4=O)C(=O)CC(C)(C)C3)cc1
inactive: [1] -29.6% | [2] -25.1% | [3] -21.1% | [4] -15.9% | [5] -33.8% | [6] -24.9%

O=C1c2ccccc2-c2ccc(-n3c(=O)c4ccccc4c4ccccc4c3=O)cc21
inactive: [1] 28.6% | [2] -1.7% | [3] 29.8% | [4] 16.1% | [5] 8.35% | [6] 25.4%

CC1OC2(CC(OCc3ccccc3)C1OCc1ccccc1)OCCO2 (stereo not given)
inactive: [1] -10.9% | [2] -3.85% | [3] -8.7% | [4] -4.8% | [5] 21.6% | [6] -31.9%

Cc1nc(NCc2ccco2)nc(NCc2ccco2)c1[N+](=O)[O-]
inactive: [1] -14.7% | [2] -18.6% | [3] -5.85% | [4] -22.6% | [5] 27.7% | [6] -13.1%

O=C(NC1CCCCC1)N(C1CCCCC1)C1CCCCC1
inactive: [1] 7.65% | [2] 9.95% | [3] -2.05% | [4] 2.85% | [5] 23.9% | [6] 1.85%

CC(C)=CCCc1ccc2c(c1)C(=O)c1cc3c(cc1C2=O)OCO3
inactive: [1] -13.9% | [2] 15.1% | [3] 21.1% | [4] 9.6% | [5] 10.6% | [6] -2.1%

CCOC(=O)COc1cc2c(cc1C(CC)c1ccccc1)OCO2 (stereo not given)
inactive: [1] -7.85% | [2] -1.45% | [3] -3.25% | [4] 5.95% | [5] 9.45% | [6] 2.9%

O=S1(=O)CCCC1C(O)c1ccccc1 (stereo not given)
inactive: [1] 13.8% | [2] -5.75% | [3] -8.85% | [4] -60.2% | [5] 1.55% | [6] -15.1%
